In PubChem BioAssay:
The source made the active and inactive calls.

How the values were obtained:
[1] = A549 cell viability effects, profiling panel, calcein-AM fluorescence, 48 h, basal (AID 1162); settings: higher = more signal
[2] = adipocyte viability effects, profiling panel, cell-based, 3T3-L1 adipocytes, calcein-AM fluorescence, 48 h, basal (AID 1163); settings: 3T3-L1 adipocytes viability, higher = more signal
[3] = HepG2 cell viability effects, profiling panel, calcein-AM fluorescence, 48 h, basal (AID 1164); settings: higher = more signal
[4] = MM1S cell viability effects, profiling panel, calcein-AM fluorescence, 48 h, basal (AID 1165); settings: higher = more signal;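 further: viability of MM1S multiple myeloma cells under basal unstimulated conditions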
[5] = basal RPMI8226 viability, no added stimulus, profiling panel, cell-based, calcein-AM fluorescence, 48 h, PK04 Diversity Set (AID 1166); settings: RPMI8226 myeloma viability, higher = more signal;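 further: cells grown under basal conditions without added stimulus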
[6] = basal HepG2 mitochondrial membrane potential changes, profiling panel, cell-based, JC-1 fluorescence, 24 h, 100 nL compound (AID 1167); settings: higher = more signal
[7] = basal 3T3-L1 adipocyte mitochondrial potential changes, profiling panel, cell-based, JC-1 fluorescence, 3T3-L1 adipocytes, 24 h, 100 nL compound (AID 1168); settings: JC-1 mitochondrial fluorescence, higher = more signal, called active from +8 up or from −8 down
[8] = basal RPMI8226 mitochondrial membrane potential changes, profiling panel, cell-based, JC-1 fluorescence, 24 h, 100 nL compound (AID 1169); settings: RPMI8226 myeloma, JC-1 mitochondrial potential fluorescence, higher = more signal
[9] = basal MM1S mitochondrial membrane potential changes, profiling panel, cell-based, JC-1 fluorescence, 24 h, 100 nL compound (AID 1170); settings: higher = more signal
[10] = A549 lung cancer cell viability effects, profiling panel, resazurin fluorescence, 24 h, PK04 Diversity Set (AID 1171); settings: higher = more signal, called active from +8 up or from −8 down
Further: test concentration not given here.

Compound	z-score [1]	z-score [2]	z-score [3]	z-score [4]	z-score [5]	z-score [6]	z-score [7]	z-score [8]	z-score [9]	z-score [10]
Cc1cc(C)c(C(O)C2C=CC3C(=O)N(c4ccccc4)C(=O)C3N2Nc2ccc([N+](=O)[O-])cc2)c(C)c1 (stereo not given)	-0.308	1.09	-0.0308	-0.86	-0.662	-1.95	-3.61 (inactive)	-0.367	-1.04	0.634 (inactive)
O=C1N(Cc2ccccc2)c2ccccc2[C@H]2OC(c3ccc(OCCCO)cc3)=N[C@@]12CCS(=O)(=O)c1ccccc1	-0.737	0.899	-0.117	-0.641	-1.43	0.291	0.605 (inactive)	-0.497	-0.0454	-0.725 (inactive)
COc1ccc(CCNC(=O)[C@@H]2c3ccccc3C(=O)N(Cc3ccccc3C(F)(F)F)[C@H]2c2ccc(CO)cc2)cc1	0.0059	-0.513	0.106	-0.601	-0.0978	1.2	0.996 (inactive)	-0.667	0.00958	2.22 (inactive)
COCC(=C=CC[C@@H](O)c1ccccc1OCCO)C[C@@H](O)COCc1ccccc1	1.94	1.04	1.13	0.338	0.801	1.32	0.54 (inactive)	-0.719	1.59	1.84 (inactive)
O=C1O[C@@H](c2ccccc2)[C@@H](c2ccccc2)N2[C@@H](c3ccc(O)cc3)[C@]3(C(=O)Nc4ccc(C#CC5(O)CCCCCC5)cc43)[C@@H](C(=O)N3CCN(c4ncccn4)CC3)[C@H]12	-0.415	0.292	-0.458	-0.0835	-0.813	-0.512	-0.68 (inactive)	-1.05	-0.203	0.533 (inactive)
[N-]=[N+]=NCc1ccccc1[C@H]1OC(c2ccc(OCCCO)cc2)=N[C@@]1(Cc1ccccc1)C(N)=O	0.267	0.514	1.63	-0.0987	0.317	1.19	0.593 (inactive)	-0.418	-1.01	1.16 (inactive)
COc1ccc(C#Cc2ccc3c(c2)[C@]2(C(=O)N3)[C@H](C(N)=O)[C@H]3C(=O)O[C@H](c4ccccc4)[C@H](c4ccccc4)N3[C@@H]2c2ccc(O)cc2)cc1	-0.765	0.13	-4.5	-3.29	-4.56	-3.11	0.283 (inactive)	-1.1	-2.28	-1.05 (inactive)
COCCCNC(=O)[C@@H]1c2ccccc2C(=O)N(Cc2cc(F)cc(C(F)(F)F)c2)[C@H]1c1ccc(CO)cc1	0.323	0.0853	0.463	0.575	-0.725	1.25	-0.82 (inactive)	1.15	-0.33	0.301 (inactive)
C=CCC(OC(C)=O)[C@@H]1[C@@H](N(Cc2cccc3ccccc23)C(=O)Cc2ccc(F)cc2)c2cc(OCCCO)ccc2N1C(=O)Cc1ccc(OC)cc1 (stereo not given in full)	1.34	1.88	0.99	0.827	0.762	2.26	0.527 (inactive)	0.183	-0.0319	0.641 (inactive)
C[N+](C)(C)CCCC[C@@H]1NC(=O)[C@@H]2C[C@H](C(=O)O)[C@H](c3cccc(OCCO)c3)N2C1=O	1.58	0.185	0.403	0.305	0.367	2.43	0.204 (inactive)	0.423	0.17	1.13 (inactive)
CO[C@H]1O[C@H](CO)[C@@H](OC(=O)Nc2cccc(F)c2)[C@H](OC(=O)Nc2ccc3c(c2)OCO3)[C@H]1OC(=O)Nc1ccc2c(c1)OCO2	-0.598	0.424	-1.86	-1.17	-2.11	-0.216	0.712 (inactive)	-0.313	-0.0179	-1.14 (inactive)
CC(=O)NCCCC[C@@H]1NC(=O)[C@H]2C[C@@H](C(=O)NCCCCCN)[C@@H](c3cccc(OCCO)c3)N2C1=O	-0.0064	0.352	0.491	0.701	0.948	0.0469	0.408 (inactive)	-0.38	0.155	1.1 (inactive)
[N-]=[N+]=NCc1ccccc1[C@H]1OC(c2ccc(OCCCO)cc2)=N[C@@]1(Cc1ccccc1N=[N+]=[N-])C(=O)N1CCCCC1	-0.457	-0.5	-0.536	-2.14	-2.79	1.06	0.0871 (inactive)	-0.978	-1.76	-0.409 (inactive)
O=C1CSC(c2cccc([N+](=O)[O-])c2)N1c1ccccc1 (stereo not given)	-0.295	-0.23	1.71	1.31	-0.566	1.04	1.05 (inactive)	0.0369	-0.779	-0.292 (inactive)
